Test results as given in ChEMBL document CHEMBL1201862, “PubChem BioAssay data set” (2004).

Species on record: Homo sapiens
Test: Quantitative High-Throughput Screen for Compounds Blocking the Interaction Between CBF-beta and RUNX1 for the Treatment of Acute Myeloid Leukemia: Summary. [Related pubchem assays (depositor defined):AID1477, AID504370, AID504374, AID504375]; call rule not given here
Type: functional

Structure (SMILES)	Potency
CCCCn1c(NS(=O)(=O)c2ccccc2)c(C(=O)OCC)c2nc3ccccc3nc21	112 nM (active)
O=C(O)CCCC[C@@H]1SC[C@@H]2NC(=O)N[C@@H]21	1780 nM (active)
CC1CC(NC(=O)C2C3CCC(O3)C2C(=O)O)CC(C)(C)C1 (centres undefined)	112 nM (active)
O=C(O)CCCC[C@@H]1SC[C@H]2NC(=O)N[C@@H]12	12600 nM (active)
